According to the supplement of paper PMC12494721:
Structures can show the parent of a compound that is named as a salt.

These molecules were tested on Klebsiella aerogenes DSM 30053 (assay: fold change of Putrescine concentration vs plate DMSO controls (fold change (ratio)); higher = more amine produced, active = hit call of the paper (significant change in both replicates, either direction)). Conditions: incubation time: 27 h, anaerobic, 37 °C;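 for the amine columns active = adjusted P below 0.05 in both replicates with a change the same way and a mean fold change under 0.8 or over 1.25; inactive = the rest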.
Method in brief: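 In 80 µL wells, cultures of four gut bacterial strains in mGAM started at OD 0.1 before a 1:1 dilution and grew anaerobically at 37 °C for 27 h. Compounds were added to 20 µM final, except sweeteners at 50 µM final. After extraction of whole cultures with cold acetonitrile/methanol plus 0.1% formic acid and centrifugation, amines were measured by LC–triple-quadrupole MS in dynamic MRM mode against external calibration curves, with within-batch drift correction. Values give fold change over DMSO controls on the same plate, averaged across 2 biological replicates.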

| Structure (SMILES) | fold change of Putrescine concentration |
| --- | --- |
| CC1CC(OC(=O)C(O)c2ccccc2)CC(C)(C)C1 (centres undefined) [Cyclandelate] (20 µM) | 1.02 (inactive) |
| COc1ccc(C(=O)CC(=O)c2ccc(C(C)(C)C)cc2)cc1 [Avobenzone] (20 µM) | 0.993 (inactive) |
| Cc1nc2ccccc2n1Cc1ccc(Cl)cc1 [Chlormidazole] (20 µM) | 0.978 (inactive) |
| Cn1nnnc1SCC1=C(C(=O)O)N2C(=O)[C@@H](NC(=O)[C@H](O)c3ccccc3)[C@H]2SC1 [Cefamandole sodium salt] (20 µM) | 1.02 (inactive) |
| CCN1CCC[C@H]1CNC(=O)c1c(O)c(Cl)cc(Cl)c1OC [Raclopride] (20 µM) | 0.97 (inactive) |
| O=c1oc2ccccc2c(O)c1Cc1c(O)c2ccccc2oc1=O [Dicumarol] (20 µM) | 1 (inactive) |
| S=C([S-])NCCNC(=S)[S-].S=C([S-])NCCNC(=S)[S-].[Mn+2].[Zn+2] (20 µM) | 0.852 (inactive) |
| CC(NCCC(c1ccccc1)c1ccccc1)c1ccccc1 (centres undefined) [Fendiline hydrochloride] (20 µM) | 1.03 (inactive) |
| Nc1ccc(S(=O)(=O)Nc2nccs2)cc1 [Sulfathiazole] (20 µM) | 1.02 (inactive) |
| CC(=O)/N=c1/sc(S(N)(=O)=O)nn1C [Methazolamide] (20 µM) | 0.981 (inactive) |
| Oc1ccccc1O [Catechol] (20 µM) | 1.01 (inactive) |
| COc1cc(C(=O)NS(=O)(=O)c2ccccc2C)ccc1Cc1cn(C)c2ccc(NC(=O)OC3CCCC3)cc12 [Zafirlukast] (20 µM) | 1.02 (inactive) |
| COc1nc(N)nc2c1ncn2[C@@H]1O[C@H](CO)[C@@H](O)[C@@H]1O [Nelarabine] (20 µM) | 1.01 (inactive) |
| O=C(NCc1ncc(C(F)(F)F)cc1Cl)c1c(Cl)cccc1Cl (20 µM) | 1.02 (inactive) |
| CCc1oc2ccccc2c1C(=O)c1cc(Br)c(O)c(Br)c1 [Benzbromarone] (20 µM) | 0.994 (inactive) |
| Nc1nc(=O)[nH]cc1F [Flucytosine] (20 µM) | 1.02 (inactive) |
| CC[N+](CC)(CC)CCOc1cccc(OCC[N+](CC)(CC)CC)c1OCC[N+](CC)(CC)CC [Gallamine triethiodide] (20 µM) | 0.945 (inactive) |
| COc1cc(C)nc(-n2nc(C)cc2OC)n1 [Epirizole] (20 µM) | 1.02 (inactive) |
| COc1ccccc1O [Guaiacol] (20 µM) | 0.999 (inactive) |
| COc1cccc2c1C(=O)c1c(O)c3c(c(O)c1C2=O)C[C@@](O)(C(=O)CO)C[C@@H]3O[C@H]1C[C@H](N)[C@@H](O)[C@H](C)O1 [Epirubicin hydrochloride] (20 µM) | 0.998 (inactive) |
| Cc1onc(-c2ccccc2)c1C(=O)N[C@@H]1C(=O)N2[C@@H]1SC(C)(C)[C@@H]2C(=O)O [Oxacillin sodium] (20 µM) | 0.992 (inactive) |
| CCCOc1cc(N)ccc1C(=O)OCCN(CC)CC [Propoxycaine hydrochloride] (20 µM) | 0.986 (inactive) |
| OC[C@H]1O[C@H](O[C@H]2O[C@H](CO)[C@@H](O)[C@H](O)[C@H]2O)[C@H](O)[C@@H](O)[C@@H]1O [Trehalose] (50 µM) | 0.901 (inactive) |
| CN1[C@@H]2CC[C@H]1C[C@@H](OC(c1ccccc1)c1ccccc1)C2 [Benztropine mesylate] (20 µM) | 1.03 (inactive) |
| C[C@H](CCC(=O)O)[C@H]1CC[C@H]2[C@@H]3CC[C@@H]4C[C@H](O)CC[C@]4(C)[C@H]3CC[C@]12C [Lithocholic acid] (20 µM) | 0.999 (inactive) |
| CN(C)CCC=C1c2ccccc2COc2ccccc21 [Doxepin hydrochloride] (20 µM) | 1 (inactive) |
| NC[C@H]1O[C@H](O[C@H]2[C@H](O)[C@@H](O[C@H]3O[C@H](CO)[C@@H](O)[C@H](N)[C@H]3O)[C@H](N)C[C@@H]2N)[C@H](N)C[C@@H]1O [Tobramycin] (20 µM) | 0.922 (inactive) |
| CC(=O)Oc1cccc2c1C(=O)c1c(OC(C)=O)cc(C(=O)O)cc1C2=O [Diacerein] (20 µM) | 0.956 (inactive) |
| CCCCc1ncc(/C=C(\Cc2cccs2)C(=O)O)n1Cc1ccc(C(=O)O)cc1 [Eprosartan mesylate] (20 µM) | 1 (inactive) |
